Consider ten molecules from PubChem BioAssay (NCI).

Several values for one entry are separate records, joined by “and”; a condition that tells them apart may be missing. Equal entries are not always repeated. About 79,000 compounds went through this panel and 15% of them were active in at least one assay; those are over-represented in the sample as a whole. Some compounds were tested as several samples or in several runs, with calls that do not always agree. Activity calls are given as the source filed them. No stated cut-off is given here; in the data, active means growth inhibition above about 70%; inactive means the rest. *1 amine or outer side, *2 acyl side, *3 side chain or, on linkers, in order; H or OH if unused. Where a SMILES comes first, the peptide text is derived from it. Bridges are numbered along the chain shown (N, C = ends). Roman numbers before positions name the chains, in order. [ ]: non-standard residue; d: D form. Actinocin(9to1) = Cc1c2oc3c(C)ccc(C(=O)[*:1])c3nc-2c(C(=O)[*:2])c(N)c1=O; NMeY = CN[CH](Cc1ccc(O)cc1)C(=O)O; Sar = CNCC(=O)O

Test [1] in a line: NCI Yeast Anticancer Drug Screen. Data for the rad50 strain (AID 155).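 Further: 0% = growth of vehicle-only cultures of the same strain.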 The conditions noted are these: S. cerevisiae rad50 strain growth inhibition; at 50.0 µM; stronger effect = higher value. In short, it runs like this: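 Growth of the mutant yeast was measured after compound exposure and referenced to vehicle-treated cultures.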
Test [2] is described as follows: NCI Yeast Anticancer Drug Screen. Data for the mec2-1 strain (AID 157). The conditions noted are these: S. cerevisiae mec2-1 strain, stronger effect = higher value. In short, it runs like this:
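Using mec2-1 yeast: add compound, measure growth, express inhibition versus vehicle-treated cultures.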

Test [3] can be described thus: NCI Yeast Anticancer Drug Screen. Data for the sgs1 mgt1 strain (AID 161).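 Further: 0% = growth of cultures given vehicle only.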 Conditions: S. cerevisiae sgs1 mgt1 strain, stronger effect = higher value. In short, it runs like this:
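This yeast growth screen uses a strain with defined DNA-repair lesions; compound-treated growth is compared with vehicle-treated growth.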

Test [4] in a line: NCI Yeast Anticancer Drug Screen. Data for the cln2 rad14 strain (AID 165).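 Further: 0% = growth equal to vehicle treated cultures.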 Conditions: S. cerevisiae cln2 rad14 strain, stronger effect = higher value. In short, it runs like this:
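Yeast strain cln2 rad14, bearing defects in cell cycle control and DNA repair, serves as the test system; values reflect growth inhibition compared with vehicle.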

Test [5] in a line: NCI Yeast Anticancer Drug Screen. Data for the bub3 strain (AID 167). Conditions: S. cerevisiae bub3 mutant strain, stronger effect = higher value. In short, it runs like this: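 Whole-cell yeast assay. The mutant strain was incubated with compounds, and growth inhibition was determined by comparison with vehicle-treated cells.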
Test [6] can be described thus: NCI Yeast Anticancer Drug Screen. Data for the mlh1 rad18 strain (AID 175). The conditions noted are these: S. cerevisiae mlh1 rad18 strain growth inhibition, stronger effect = higher value. Summed up: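 Steps: expose repair-defective yeast to compound; measure growth; express inhibition against vehicle-treated controls.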
The mark [7] stands for this setting: at 5.0 µM (retest, dose inferred, filed as 0.5).
Setting [8] is: at 50.0 µM (retest, dose inferred, filed as 5.0).

In the case of `CCOC(=O)C(CC(C(=O)OCC)C(=O)OCC)C(=O)OCC`, the growth inhibition in test [1] was -21.1% (inactive) and -11.8% (inactive); in test [2] (at 50.0 µM) it was -15.1% (inactive) and -16.2% (inactive); in test [3] (at 50.0 µM), -6.3% (inactive) and -20.6% (inactive); in test [4] (at 50.0 µM), 10.7% (inactive) and -16.1% (inactive); in test [5] (at 50.0 µM), 10.8% (inactive) and -12.5% (inactive); in test [6] (at 50.0 µM) it was -25.1% (inactive) and -9.15% (inactive).
With `CCC1C[N+]2=C(c3cc(OC)c(OC)cc3CC2)c2c1cc1n2CCc2cc(OC)c(OC)cc2-1` (stereo not given), the growth inhibition is 100% (active) in test [2] (setting [7]); 99% (active) in test [2] (setting [8]); 94.8% (active) in test [2] (at 50.0 µM); 99% (active) in test [3] (setting [7]); 99% (active) in test [3] (setting [8]); 94.5% (active) in test [3] (at 50.0 µM). Also, the growth inhibition is 96% (active) in test [4] (setting [7]); 99% (active) in test [4] (setting [8]); 92.8% (active) in test [4] (at 50.0 µM); 99% (active) in test [5] (setting [7]); 99% (active) in test [5] (setting [8]); 93.5% (active) in test [5] (at 50.0 µM). Further, the results for the growth inhibition in test [6] (setting [7]), in test [6] (setting [8]) and in test [6] (at 50.0 µM) were 97% (active), 99% (active) and 93.6% (active), respectively.
Turning to `NNS(=O)(=O)c1ccc(Cl)cc1`, the growth inhibition was -3.5% (inactive) and 13.2% (inactive) in test [1]; -19.1% (inactive) and 2.45% (inactive) in test [2] (at 50.0 µM); -5.45% (inactive) and 6.6% (inactive) in test [3] (at 50.0 µM); 22.9% (inactive) and 9.8% (inactive) in test [5] (at 50.0 µM); -8.3% (inactive) and 7% (inactive) in test [6] (at 50.0 µM).
`COc1ccc2[nH]ccc(=O)c2c1`: the growth inhibition was -28.1% (inactive) and 8.75% (inactive) in test [1]; -24.3% (inactive) and -0.05% (inactive) in test [2] (at 50.0 µM); -47.5% (inactive) and 12.3% (inactive) in test [3] (at 50.0 µM); -43% (inactive) and -3.7% (inactive) in test [5] (at 50.0 µM); -18.7% (inactive) and 5.95% (inactive) in test [6] (at 50.0 µM).
Regarding `O=c1c(I)c[nH]cc1I`, the growth inhibition in test [1] was -12.1% (inactive) and -3.2% (inactive); in test [2] (at 50.0 µM), -15.9% (inactive) and 14.1% (inactive); in test [3] (at 50.0 µM) it was -24.1% (inactive) and 4.45% (inactive); in test [5] (at 50.0 µM), -9.4% (inactive) and 15.7% (inactive); in test [6] (at 50.0 µM), 22.2% (inactive) and 14.8% (inactive).
In the case of `Cc1ccccc1NC(=O)Cc1csc2[n+]1C(=O)/C(=C/c1ccc([N+](=O)[O-])cc1)S2`, the growth inhibition is 29% (inactive) in test [2] (setting [7]); 33% (inactive) in test [2] (setting [8]); -6.7% (inactive) in test [2] (at 50.0 µM); -14% (inactive) in test [3] (setting [7]); -4% (inactive) in test [3] (setting [8]); 39.6% (inactive) in test [3] (at 50.0 µM). Moreover, the growth inhibition in test [4] (setting [7]) was -2% (inactive); in test [4] (setting [8]), 7% (inactive); in test [4] (at 50.0 µM) it was -27.7% (inactive); in test [5] (setting [7]), 8% (inactive); in test [5] (setting [8]), 4% (inactive); in test [5] (at 50.0 µM), 8.95% (inactive). In addition, the growth inhibition is 25% (inactive) in test [6] (setting [7]), 37% (inactive) in test [6] (setting [8]) and 20.5% (inactive) in test [6] (at 50.0 µM).
Consider `Cc1c2oc3c(C)ccc(C(=O)NC4C(=O)NC(C(C)C)C(=O)N5CCCC5C(=O)N(C)CC(=O)N(C)C(Cc5ccc(O)cc5)C(=O)OC4C)c3nc-2c(C(=O)NC2C(=O)NC(C(C)C)C(=O)N3CCCC3C(=O)N(C)CC(=O)N(C)C(Cc3ccc(O)cc3)C(=O)OC2C)c(N)c1=O` (stereo not given) (I: TVP[Sar][NMeY] / II: TVP[Sar][NMeY]; ester I:1-I:C, II:1-II:C; linker I:N-II:N via Actinocin(9to1); configuration not given here), for which the growth inhibition in test [1] is -11.3% (inactive) and -12.8% (inactive); in test [2] (at 50.0 µM) it was 0.3% (inactive) and 1.3% (inactive); in test [3] (at 50.0 µM), -3.65% (inactive) and -1.8% (inactive); in test [5] (at 50.0 µM) it was -8.7% (inactive) and 0.35% (inactive); in test [6] (at 50.0 µM) it was -25.1% (inactive) and -32.2% (inactive).
In the case of `CCOC(=O)c1[nH]c(C#N)c(C(=O)OCC)c1C`, the growth inhibition in test [2] (setting [7]) was 1% (inactive); in test [2] (setting [8]), 23% (inactive); in test [2] (at 50.0 µM), 26.4% (inactive); in test [3] (setting [7]) it was 3% (inactive); in test [3] (setting [8]), 17% (inactive); in test [3] (at 50.0 µM) it was 33.8% (inactive). The growth inhibition in test [6] (setting [7]) is 4% (inactive); in test [6] (setting [8]), 66% (inactive); in test [6] (at 50.0 µM) it was 10% (inactive).
`O=CC(O)C(O)C(OC1OC(CO)C(O)C(O)C1O)C(O)CO` (stereo not given) (tested in a mixture with another compound): the growth inhibition in test [1] is 89.5% (active) and 38% (inactive); in test [2] (at 50.0 µM), 96.5% (active) and 36.4% (inactive); in test [3] (at 50.0 µM) it was 94.3% (active) and 55.4% (inactive); in test [5] (at 50.0 µM), 98.2% (active) and 80.7% (active); in test [6] (at 50.0 µM), 95.3% (active) and 49.9% (inactive).
Regarding `COC(=O)c1nc(=S)[nH]c(C(=O)OC)c1C(=O)c1ccc(Cl)c(Cl)c1`, the growth inhibition in test [2] (setting [7]) is -1% (inactive); in test [2] (setting [8]), 98% (active); in test [2] (at 50.0 µM), 99% (active); in test [3] (setting [7]) it was 7% (inactive); in test [3] (setting [8]), 98% (active); in test [3] (at 50.0 µM) it was 99.3% (active). Moreover, the growth inhibition was 4% (inactive) in test [4] (setting [7]); 95% (active) in test [4] (setting [8]); 98.5% (active) in test [4] (at 50.0 µM); 0% (inactive) in test [5] (setting [7]); 98% (active) in test [5] (setting [8]); 98.2% (active) in test [5] (at 50.0 µM). In addition, the growth inhibition in test [6] (setting [7]) is 11% (inactive); in test [6] (setting [8]), 99% (active); in test [6] (at 50.0 µM) it was 99.2% (active).
